Source: PubChem
Compounds with a hit are over-represented: about 6.1% of the library has one in this group of screens.
D3 ag: qHTS of D3 Dopamine Receptor Agonist: qHTS; D3R DiscoveRx beta-arrestin cells, luminescence, 90 min; max activation, %; 410,000 compounds, 0.58% hits; AID 652048, 2013; in the data active = max activation above about 30%; note: 0% is about no effect
Target sequence (P35462 whole entry, looked up): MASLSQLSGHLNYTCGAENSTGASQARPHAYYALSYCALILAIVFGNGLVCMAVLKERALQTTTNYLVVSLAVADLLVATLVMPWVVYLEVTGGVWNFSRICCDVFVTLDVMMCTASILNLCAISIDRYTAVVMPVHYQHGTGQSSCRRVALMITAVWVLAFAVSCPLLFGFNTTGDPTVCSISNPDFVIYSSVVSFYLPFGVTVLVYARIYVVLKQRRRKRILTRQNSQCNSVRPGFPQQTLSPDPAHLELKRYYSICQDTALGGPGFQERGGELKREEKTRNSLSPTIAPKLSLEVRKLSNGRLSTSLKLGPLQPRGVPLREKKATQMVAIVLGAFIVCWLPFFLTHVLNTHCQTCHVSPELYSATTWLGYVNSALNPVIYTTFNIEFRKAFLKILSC
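Agonist-mode cell screen: cells plated at 1500/well and incubated overnight at 37 °C, then exposed to library compounds for 90 min at 37 °C. Detection reagent was added for 30–60 min at room temperature, and luminescence was read.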
D1 antag: Antagonist of Human D 1 Dopamine Receptor: qHTS; AID 504652, 2011; HEK293 TREx D1 cells, calcium flux, dopamine EC80; stronger effect = lower value; 360,000 compounds, 3.2% hits; activity change, negative = inhibition, % at 10 µM; D(1A) dopamine receptor (Homo sapiens), P21728; in the data active = activity change below about -30%; note: % is set by controls: 0 for no effect and ±100 for the full control effect
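Compound effects on dopamine-evoked calcium signalling were measured in tetracycline-induced HEK293 Trex D1 cells. Dopamine at EC80 followed a 180 s compound pre-read, and fluorescence was tracked kinetically for 180 s more.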
D1 potentiator: Potentiators of Human D1 Dopamine Receptor: qHTS. HEK293 TREx D1 cells, calcium flux, dopamine EC20 potentiation. potentiation, % at 10 µM. 360,000 compounds, 0.036% hits; in the data active = potentiation above about 30%; note: 0% is about no effect
D1 agonist: Allosteric Agonists of the Human D1 Dopamine Receptor: qHTS. HEK293 T-REx D1 cells, calcium flux, agonist mode. activation, % at 2 µM. 360,000 compounds, 1% hits; in the data active = activation above about 30%; note: 0% is about no effect
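Tetracycline-induced HEK293 TREx D1 cells, force-coupled to calcium signalling, were dye-loaded with a no-wash calcium kit. Compound was pin-added after a 10 s baseline. Fluorescence was read kinetically at 1 cycle/s for 180 s, with calcium rises flagged as agonism.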
ERG Ets-DNA blk: qHTS for Small Molecule Inhibitors of the ERG Ets/DNA interaction; Transcriptional regulator ERG (Homo sapiens), P11308; fluorescence polarization, His-ERG Ets domain / labelled DNA; Potency, µM (doses to about 76.9 µM), for the others: top-dose FP activity, negative = inhibition, hits mostly inhibitors; 370,000 compounds, 0.028% hits; AID 624246, 2012; active = well fitted inhibition curve with a large enough effect in the polarisation, with a control signal flat; the % refers to the polarisation;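 note: polarization taken with two DNA probes labelled with fluorescein and Texas red; potency is the fitted concentration of half-maximal effect; % of control where 0% means no effect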
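His-tagged ERG Ets domain (1 uM in the protein solution; 300mM KCl, 50mM Tris-HCl, 1mM EDTA, 1mM DTT, pH 7.5) received compound, then a probe mix of 5 nM fluorescein-DNA and 100nM Texas-615-DNA. Fluorescence polarization was read for both dyes.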
D3 antag: qHTS of D3 Dopamine Receptor Antagonist: qHTS | D3R cells, DiscoveRx beta-arrestin luminescence, antagonist mode; stronger effect = lower value | 360,000 compounds, 2.5% hits | max response, negative = inhibition, %; in the data active = max response below about -50%; note: % is set by controls: 0 for no effect and ±100 for the full control effect
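Cells plated overnight at 1500 cells/well, then exposed to library compounds with dopamine controls for 90 minutes at 37 degrees C. DiscoveRx reagent added for 30–60 minutes at room temperature; luminescence read, quantitative HTS format.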
* hit, by the source's call.

Screening Cc1ccc(-n2c(=O)c3sccc3n(CC(=O)NC3CCCC3)c2=O)cc1 returned D3 ag -16, D1 antag 12, D1 agonist 3, ERG Ets-DNA blk 0% and D3 antag -15.
Screening Cc1cccc(S(=O)(=O)NC(=O)C2(C)CCN2C(=O)Cc2ccsc2)c1 (stereo not given) returned D3 ag 0 and D3 antag -17.
For COc1ccc(-c2cn3cccnc3n2)cc1NC(=O)c1c(F)cccc1F the results were D3 ag 0, D1 antag -35*, D1 potentiator -3, D1 agonist -1 and ERG Ets-DNA blk 3%.
Screening COc1cc(/C=N/NC(N)=S)cc(Br)c1OCc1ccccc1F returned D3 ag -7, D1 antag 11, D1 potentiator 0, D1 agonist 20, ERG Ets-DNA blk 9% and D3 antag -51*.
Screening COc1ccc(S(=O)(=O)NCCc2sc(-c3cccnc3)nc2C)c(F)c1 returned D3 ag -13, D1 antag 5, D1 potentiator -4, D1 agonist 1 and ERG Ets-DNA blk -1%.
COc1ccc(S(=O)(=O)N2CCCC2CNC(=O)C(=O)NCc2ccco2)cc1 (stereo not given) was read as D3 ag -3, D1 antag -1, D1 potentiator 1, D1 agonist 2, ERG Ets-DNA blk 4% and D3 antag 16.
`COc1ccc(CCNC2=CC(=O)CCC2)cc1OC` gave D3 ag -10 and D3 antag 0.
Screening CCCCCOc1ccc(C(=O)CCC(=O)N2CCCC2)cc1 returned D3 ag 3, D1 antag -7, D1 potentiator -7, D1 agonist 36*, ERG Ets-DNA blk 12% and D3 antag 3.
CC(C)(C)n1nnnc1C(c1ccncc1)N1CCN(C2CCCCC2)CC1 (stereo not given) was read as D3 ag -4, D1 antag -18, D1 potentiator -4, D1 agonist 4 and D3 antag 14.
Cc1onc(-c2ccccc2)c1C(=O)Nc1ccc(NC(=O)c2c(-c3ccccc3)noc2C)cc1 was read as D3 ag 0, ERG Ets-DNA blk -9% and D3 antag 10.
Screening Cc1ccccc1CS(=O)(=O)c1ncc(Cl)c(C(=O)Nc2nnc(C(C)C)s2)n1 returned D3 ag -14, D1 antag 8, D1 potentiator 3, D1 agonist -1 and ERG Ets-DNA blk 5%.
`COCCNC(=S)N/N=C(\C)c1ccc(O)cc1` gave D3 ag -7, D1 antag -15, D1 potentiator -5, D1 agonist 4, ERG Ets-DNA blk -4% and D3 antag -3.
Screening COc1ccc(NC(=O)CC2SC(=NCC3CCCO3)NC2=O)cc1 (stereo not given) returned D3 ag -1, D1 antag -47*, D1 potentiator -11, D1 agonist 3, ERG Ets-DNA blk 3% and D3 antag -9.
For CCN1CCN(/C=N/c2nc3c(s2)CCCC3)CC1 the results were D3 ag 0, D1 antag -4, D1 potentiator -4, D1 agonist 4 and D3 antag -75*.
Screening O=C(/C=C/c1cccc(OCc2ccccc2)c1)c1cccnc1 returned D3 ag 5, D1 antag -37*, D1 potentiator -7, D1 agonist 9, ERG Ets-DNA blk -7% and D3 antag -14.
`Cc1ccc(Sc2ccc(CO)cc2[N+](=O)[O-])cc1` gave D3 ag -8, D1 antag -27, D1 potentiator -6, D1 agonist 2, ERG Ets-DNA blk 1% and D3 antag inconclusive.
`CCOC(=O)Cc1cc(-c2ccccc2)nc2ccc3ccccc3c12` gave D3 ag 5, D1 antag -36*, D1 potentiator -12, D1 agonist 10, ERG Ets-DNA blk -3% and D3 antag 27.
CCCCCNCc1ccc(Br)cc1 was read as D3 ag -35, D1 antag -17, D1 potentiator -1, D1 agonist 8 and D3 antag inconclusive.
Screening COc1ccc(-c2cc3nc(NCC4CCCCC4)n(C)c(=O)c3s2)cc1OC returned D3 ag 37* and D3 antag 98.
For CC(C)CC1(C)NC(=O)N(CC(=O)Nc2cccc(S(=O)(=O)N(C)c3ccccc3)c2)C1=O (stereo not given) the results were D3 ag -1, D1 antag -39*, D1 potentiator 0, D1 agonist 0, ERG Ets-DNA blk 10% and D3 antag -17.
Cc1nc(N)nc(N)c1/C=C/C(C)(C)c1ccc(Cl)cc1 was read as D3 ag 2, D1 antag -20, D1 potentiator -9, D1 agonist 38*, ERG Ets-DNA blk -3% and D3 antag 12.
Screening CC(C)CCNC(=O)C(=O)Nc1c2c(nn1-c1ccccc1)CS(=O)(=O)C2 returned D3 ag -7, D1 potentiator 1, D1 agonist -4 and ERG Ets-DNA blk 3%.
For CCOC(=O)/C(=C\c1ccc([N+](=O)[O-])o1)NC(=O)c1ccccc1 the results were D3 ag 1, D1 antag -36*, D1 potentiator -3, D1 agonist 27 and D3 antag 14.
Nc1nnc(SCC(=O)OCC(=O)c2ccccc2)s1 was read as D3 ag 7, D1 antag 3, D1 potentiator -7, D1 agonist 3, ERG Ets-DNA blk 16% and D3 antag -20.
For Cc1ccc(C(=O)NC(=S)NNC(=O)c2cccc([N+](=O)[O-])c2)cc1 the results were D3 ag 2, D1 antag -3, D1 potentiator 0, D1 agonist 50*, ERG Ets-DNA blk -4% and D3 antag 55.
`CC1(C)CC(=O)C(C=NCCN2CCN(C(=O)CCl)CC2)=C(O)C1` gave D3 ag -4, D1 antag -6, D1 potentiator -13, D1 agonist 1, ERG Ets-DNA blk -7% and D3 antag -12.
